# Rows were chosen to be rich in hits. Some 9% of all compounds tested hit in one or more screens of this group.
# JMJD2A Tudor inh: inhibitors of human JMJD2A Tudor domain; O75164; Potency, µM (highest dose often 114 µM), for the others: at the top dose activity change, negative = inhibition, usual class: inhibitors; 4.4% of 390,000 active; AlphaScreen JMJD2A-Tudor / H3K4me3 peptide binding; further: on the % scale 0 is the no-effect control and ±100 the full control effect; nearly all actives have a fitted effect of over 50% in size
# G9a inh: inhibitors of human histone lysine methyltransferase G9a; G9a H3K9 monomethylation, AlphaScreen, 2 h; Potency, µM (doses to about 102 µM), for the others: at the highest dose activity, negative = inhibition, actives largely listed as inhibitors; 8.8% of 350,000 active; Q96KQ7; further: on the % scale 0 is the no-effect control and ±100 the full control effect; nearly all actives have a fitted effect of over 75% in size
# Target sequence (Q96KQ7 913-1193 limits assumed): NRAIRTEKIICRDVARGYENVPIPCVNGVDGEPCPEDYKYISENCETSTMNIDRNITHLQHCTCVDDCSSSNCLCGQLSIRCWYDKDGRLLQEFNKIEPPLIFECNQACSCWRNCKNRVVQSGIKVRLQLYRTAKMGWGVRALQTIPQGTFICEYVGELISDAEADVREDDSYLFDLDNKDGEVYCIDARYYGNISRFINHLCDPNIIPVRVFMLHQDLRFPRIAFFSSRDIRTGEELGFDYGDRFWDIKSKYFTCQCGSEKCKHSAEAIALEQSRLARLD
#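 Compounds were preincubated with 20 nM G9a for 15 min, after which biotinylated H3K9 peptide (500 nM) and SAM (20 uM) started a 2 h room-temperature reaction. Monomethylated product was quantified by antibody-based AlphaScreen chemiluminescence.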
# HP1b chromo inh: blocks HP1-beta chromodomain binding to methylated histone tails | AID 540317 | P83916 | 0.56% of 390,000 active | AlphaScreen HP1-beta / biotin-H3K9me3 peptide binding | Potency, µM (highest dose often 114 µM), inactives show at the top dose activity change, negative = inhibition, hits mostly inhibitors; further: nearly all actives have a fitted effect of over 70% in size
# Target sequence (P83916 whole entry, looked up): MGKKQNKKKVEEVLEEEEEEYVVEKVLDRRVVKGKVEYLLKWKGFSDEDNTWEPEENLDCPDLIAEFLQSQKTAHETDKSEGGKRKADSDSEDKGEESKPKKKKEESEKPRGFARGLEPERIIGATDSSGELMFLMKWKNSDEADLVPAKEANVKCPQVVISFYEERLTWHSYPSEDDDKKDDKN
#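 HP1-beta protein (50 nM final) preincubated 30 min at room temperature with biotinylated H3(1-18)K9me3 peptide (50 nM) in PBS pH 7.4, 0.01% Tween-20, then compound added for 30 min. AlphaScreen streptavidin donor/nickel chelate acceptor beads (10 ug/mL final), 30 min dark, luminescence read.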
# ALOX12 inh: blocks human arachidonate 12S-lipoxygenase. 1.1% of 580,000 active. purified 12hLO, xylenol orange hydroperoxide absorbance. P18054. Potency, µM (titrated, usually from 108 µM), for inactives: top-dose activity change, negative = inhibition, usual class: inhibitors; further: on the % scale 0 is the no-effect control and ±100 the full control effect
#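 Purified human 12hLO at 150 nM in 25 mM Hepes, 0.01% Triton X-100, pH 7.0, preincubated 15 min at room temperature with compound. Reaction started with 40 uM arachidonic acid, 30 min at room temperature. Hydroperoxide measured by Fe-xylenol orange, 573/405 nm absorbance ratio.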
# BAZ2B block: blocks human BAZ2B. Q9UIF8. AlphaScreen BAZ2B-H3K14Ac peptide displacement. Potency, µM (highest dose often 114 µM), for inactives: at the top dose activity change, negative = inhibition, hits mostly inhibitors. 4.4% of 360,000 active; further: on the % scale 0 is the no-effect control and ±100 the full control effect; nearly all actives have a fitted effect of over 60% in size
#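 BAZ2B 50 nM plus b-H3(5-23)K14Ac 50 nM, PBS pH 7.4/0.01% Tween-20, 30 min RT; compound added (max 110 uM), 30 min RT; streptavidin donor/Ni-chelate acceptor beads 10 ug/mL final, 20 min dark; AlphaScreen read.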
# PLK1 PBD block: inhibitors of human PLK1 polo-box domain binding; Plk1 PBD binding of FITC phosphopeptide, fluorescence polarization; Potency, µM, inactives show max response, negative = inhibition, usual class: inhibitors; 2.8% of 360,000 active; AID 720504; further: series mostly up to about 57 µM; on the % scale 0 is the no-effect control and ±100 the full control effect; nearly all actives have a fitted effect of over 65% in size
# An asterisk follows results filed as active; ? = inconclusive; · = no result given; ! = not active in a repeat; [ ] = remark or other dose. The call rests on the fitted dose curve; in most records, active means well fitted curve in the direction sought with a large enough effect; inconclusive means small, poorly fitted or top-dose-only effect, or another doubt; inactive means no such curve, though single readings can be large; an effect the other way counts as inactive or inconclusive. Potency means the concentration at half of the fitted maximal effect.
SMILES,JMJD2A Tudor inh,G9a inh,HP1b chromo inh,ALOX12 inh,BAZ2B block,PLK1 PBD block
COc1cc(-c2noc(C)c2C#CC2(O)CCCCC2)cc(OC)c1OC,-2.8%,·,50.7%,-0.2%,1.0%,-2.6%
CCOc1ccc2nc(N(CCCN(C)C)C(=O)c3ccc4c(c3)CCCC4)sc2c1,?,44.7µM*,-4.0%,?,?,-17.0%
CCC(=O)OC1(C)C(=O)C=C2C=C(C3CC3)OC=C2C1=O (configuration not stated),-26.9%,·,1.2%,?,·,-28.8%
CCC(C)c1ccc(O)c(NC(=O)c2cccnc2)c1 (configuration not stated),-4.9%,50.1µM*,53.4%,0.0%,-2.4%,-19.6%
Cc1ccc(C)c(NC(=O)CN(C)C(=O)Cc2coc3cc(C)c(C)cc23)c1,-12.1%,-38.7%,-14.6%,·,9.0%,-8.0%
CCc1ccccc1NC(=O)C1CC1,·,·,·,0.794µM*,·,·
CCOC(=O)c1cc(S(=O)(=O)N2CCN(c3cccc(OC)c3)CC2)[nH]n1,-31.0%,?,9.1%[57 µM],?,?,·
OC(c1cccc(Cl)c1)c1ncc(-c2cccc3ccccc23)[nH]1 (configuration not stated),·,·,·,-20.8%,·,-6.9%
CCN(CC)c1ccc(/C=N/NC(=O)c2c[nH]c3ccccc23)cc1,-33.5%,8.91µM*,3.0%,-18.5%,?,-4.7%
COc1ccc(C2(CNS(=O)(=O)c3ccc(C)cc3)CCOCC2)cc1,-8.3%,-3.4%,-1.4%,8.3%,-9.2%,-8.5%
Cc1nc(SCC(=O)NC(=O)NCc2ccccc2)nc(C)c1C,-19.8%,?,6.9%,260.4%,11.6%,-7.3%
Cc1cc2cc(CNC(=O)c3ccc(C)c([N+](=O)[O-])c3)ccc2[nH]1,?,56.2µM*,-11.5%,1.6%,?,-13.1%
Cc1cc(C(=O)NNC(=O)/C=C/c2ccco2)c(C)o1,44.7µM*,22.4µM*,?,0.2%,?,23.8µM*
Cc1ccc(NC(=S)N/C(=N/S(=O)(=O)c2ccccc2)c2ccccc2)cc1,-29.9%,12.6µM*,-23.5%,35.5µM*!,-30.6%,23.8µM*
Cc1[nH]c2ccccc2c1C(c1ccccc1)c1ccc(Cl)s1 (configuration not stated),?,-8.6%[59 µM],23.0%,-13.8%,?,·
COC(=O)c1c(N)n(-c2ccc(OC)c(OC)c2)c2nc3ccccc3nc12,-5.5%,10.9%[59 µM],22.0%,0.0%,1.1%,·
Cc1oc(-c2cccc(Cl)c2)nc1CN1CCC(C(=O)NC(C)C)CC1,-12.8%,-0.1%[59 µM],14.6%,-6.6%,-25.6%,·
COc1ccc(-n2c(Cc3cccn3C)nnc2SCC(=O)Nc2ccc(Cl)cc2)cc1,?,?,-24.5%,468.8%,?,3.1%
O=C(NNC(=S)NC1CC2C=CC1C2)c1cccnc1 (configuration not stated),-10.0%,2.0%,29.3%,0.0%,-7.2%,-2.3%
Cc1ccc2[nH]c(CCC(=O)N3CC[C@H](CO)[C@H](O)C3)nc2c1C,·,·,·,22.5%,·,·
O=[N+]([O-])c1c(NCCCO)cc(N2CCCCCC2)c2nonc12,-16.0%,?,22.3%,8.3%,2.3%,-4.8%
Cc1ccc2c(c1)CCCN2C(=O)c1cc2cc(C)ccc2nc1C,·,·,·,2.8%,·,·
COc1ccc(C(=O)CN2CCN(S(=O)(=O)c3cccc([N+](=O)[O-])c3)CC2)cc1OC,-10.0%,8.91µM*,31.9%,-10.1%,4.2%,-9.5%
Cc1ccc(C)c(N=C2CCCN2Cc2ccccc2)c1C#N,46.5%,32.1%[59 µM],77.4%,14.6%,67.8%,-5.7%
COc1ccc(CN2CCCN(S(=O)(=O)c3ccc(Br)cc3)CC2)cc1,?,9.7%,-5.5%,-13.6%,?,26.7µM*
COc1cc(C)ccc1NC(=O)Cc1csc(NC(=O)Nc2ccccc2OC)n1,-31.3%,12.6µM*,6.6%,-8.2%,?,5.4%
O=[N+]([O-])c1cccc(-c2ccc(CN3CCN(c4ccccc4)CC3)o2)c1,35.5µM*,39.8µM*,?,7.08µM*,44.7µM*,3.2%
CCNC(=S)NNC(=S)NCc1ccccc1,1.26µM*,10µM*,6.5%,6.9%,-27.0%,0.7%

# Screens: PubChem BioAssay, National Center for Advancing Translational Sciences (NCATS)
